Measured values as given in PubChem BioAssay AID651900 (Broad Institute, 2012).
This is one part of the list. Active and inactive are the calls of the source. No rule for the calls is given here.

Test: NIH3T3 cell viability loss – plate reader, cherry-pick, two tests, cytotoxicity control, dose response (AID 651900)
Details: activity: test 2 concentration series, at 26 µM; series mostly up to 26 µM

Structure (SMILES) | activity | outcome
CC(=O)c1ccc(N2CCN(C(=O)c3ccc4nc[nH]c4c3)CC2)cc1 | -0.738% | inactive
COc1cc(-c2n[nH]c(=S)n2Cc2ccccc2)cc(OC)c1OC | 8.41% | inactive
CC(=O)CSc1nnc(CSc2ncccn2)n1C1CCCCC1 | 1.8% | inactive
O=C(c1ccncc1)N1CC[C@@H]2[C@H]1c1cc(Br)ccc1N[C@@H]2CO |  | inactive
C=C(C)CSc1nc(N)c2c3c(sc2n1)CCC3 | 4.68% | inactive
CCCOc1ccc2c3c(c(=O)oc2c1OCCC)CCC3 | -3.77% | inactive
O=C(CSc1n[nH]c(-c2cccnc2)n1)Nc1ccnc2ccccc12 | -10.2% | inactive
CS(=O)(=O)N1[C@H](C(=O)NCc2ccncc2)[C@@H](CO)[C@@H]2Cn3c(ccc(C4=CCCCC4)c3=O)[C@@H]21 |  | inactive
Cc1c2cnn(CC(=O)NCc3ccccn3)c(=O)c2c(C)n1Cc1ccc(Cl)cc1 | 7.63% | inactive
Cc1ccc(Cc2c(C)nc3nc(SCC(=O)NCCN4CCOCC4)nn3c2C)cc1 | -6.78% | inactive
Cn1c(=O)c2c(nc(OCc3cccnc3)n2Cc2ccccc2)n(C)c1=O | -10.3% | inactive
Cc1nc(=O)c(-c2ccccc2)c(C)n1-c1ccc(Br)cc1 | -4.55% | inactive
CC1(C)CC(=O)C=C(c2ccc3ncccc3c2)C1 | -5.48% | inactive
C=CCn1c(SCc2c(C(=O)OC)sc(N)c2C(=O)OC)nnc1-c1ccc(Cl)cc1 | -11.5% | inactive
Cc1c(OC(C)C(=O)NCC2CCC(C(=O)O)CC2)ccc2c1oc(=O)c1ccccc12 (stereo not drawn) | 1.67% | inactive
